Experiment [1] addresses Serine/threonine-protein kinase MRCK alpha (Homo sapiens) (UniProt Q5VT25). The conditions noted are these: at 0.1 µM.
The target is the same in experiment [2]. To be noted: at 1 µM.
Experiment [3] addresses Serine/threonine-protein kinase MRCK beta (Homo sapiens) (UniProt Q9Y5S2). The conditions noted are these: at 0.1 µM.
Experiment [4] shares this target. The conditions noted are these: at 1 µM.
Experiment [5] has as its target Ribosomal protein S6 kinase alpha-5 (Homo sapiens) (UniProt O75582). To be noted: at 0.1 µM.
The target is the same in experiment [6]. The conditions noted are these: at 1 µM.
The target in experiment [7] is Ribosomal protein S6 kinase alpha-4 (Homo sapiens) (UniProt O75676). The conditions noted are these: at 0.1 µM.
The target is the same in experiment [8]. The conditions noted are these: at 1 µM.
Experiment [9] has as its target Ribosomal protein S6 kinase beta-1 (Homo sapiens) (UniProt P23443). To be noted: at 0.1 µM.
The target is the same in experiment [10]. The conditions noted are these: at 1 µM.
Experiment [11] has as its target T1, 3-phosphoinositide-dependent protein kinase 1 (Homo sapiens) (UniProt O15530).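 Also: values are mean inhibition of PDK1.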
T1 sequence (whole entry): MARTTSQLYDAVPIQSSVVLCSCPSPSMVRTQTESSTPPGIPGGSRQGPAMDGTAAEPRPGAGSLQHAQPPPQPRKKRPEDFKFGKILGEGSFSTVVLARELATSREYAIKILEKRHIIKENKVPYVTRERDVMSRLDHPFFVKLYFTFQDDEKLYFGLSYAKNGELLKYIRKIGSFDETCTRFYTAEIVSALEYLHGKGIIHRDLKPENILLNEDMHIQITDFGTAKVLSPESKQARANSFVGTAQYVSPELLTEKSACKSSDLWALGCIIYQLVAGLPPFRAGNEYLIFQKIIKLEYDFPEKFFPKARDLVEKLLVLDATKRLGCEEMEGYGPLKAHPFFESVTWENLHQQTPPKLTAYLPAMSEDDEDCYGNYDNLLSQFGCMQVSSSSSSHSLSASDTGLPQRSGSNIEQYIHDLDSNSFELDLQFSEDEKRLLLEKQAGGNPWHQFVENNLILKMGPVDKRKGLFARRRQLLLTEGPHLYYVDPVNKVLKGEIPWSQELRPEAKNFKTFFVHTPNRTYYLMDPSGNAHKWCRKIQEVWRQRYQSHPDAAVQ
To be noted: at 0.1 µM.

The target of experiment [12] is cAMP-dependent protein kinase catalytic subunit alpha (Homo sapiens) (UniProt P17612). The conditions noted are these: at 0.1 µM.
Experiment [13] has the same target. To be noted: at 1 µM.
Experiment [14] deals with Protein kinase C alpha type (Homo sapiens) (UniProt P17252). To be noted: at 0.1 µM.
The target is the same in experiment [15]. The conditions noted are these: at 1 µM.
Experiment [16] addresses Protein kinase C beta type (Homo sapiens) (UniProt P05771). The conditions noted are these: at 0.1 µM.
For experiment [17] the target is unchanged. The conditions noted are these: at 1 µM.
For experiment [18], the target named is Protein kinase C eta type (Homo sapiens) (UniProt P24723). The conditions noted are these: at 0.1 µM.
Experiment [19] has the same target. The conditions noted are these: at 1 µM.
Experiment [20] addresses Protein kinase C gamma type (Homo sapiens) (UniProt P05129). The conditions noted are these: at 0.1 µM.

In ChEMBL document CHEMBL1961873, “Compounds: GSK PKIS; Assays: Nanosyn kinase panel” (2012) one finds inhibition data, which are given here for seven compounds.

Structures are written as SMILES.

Ribosomal protein S6 kinase alpha-5 (Homo sapiens), sequence (O75582 whole entry, looked up): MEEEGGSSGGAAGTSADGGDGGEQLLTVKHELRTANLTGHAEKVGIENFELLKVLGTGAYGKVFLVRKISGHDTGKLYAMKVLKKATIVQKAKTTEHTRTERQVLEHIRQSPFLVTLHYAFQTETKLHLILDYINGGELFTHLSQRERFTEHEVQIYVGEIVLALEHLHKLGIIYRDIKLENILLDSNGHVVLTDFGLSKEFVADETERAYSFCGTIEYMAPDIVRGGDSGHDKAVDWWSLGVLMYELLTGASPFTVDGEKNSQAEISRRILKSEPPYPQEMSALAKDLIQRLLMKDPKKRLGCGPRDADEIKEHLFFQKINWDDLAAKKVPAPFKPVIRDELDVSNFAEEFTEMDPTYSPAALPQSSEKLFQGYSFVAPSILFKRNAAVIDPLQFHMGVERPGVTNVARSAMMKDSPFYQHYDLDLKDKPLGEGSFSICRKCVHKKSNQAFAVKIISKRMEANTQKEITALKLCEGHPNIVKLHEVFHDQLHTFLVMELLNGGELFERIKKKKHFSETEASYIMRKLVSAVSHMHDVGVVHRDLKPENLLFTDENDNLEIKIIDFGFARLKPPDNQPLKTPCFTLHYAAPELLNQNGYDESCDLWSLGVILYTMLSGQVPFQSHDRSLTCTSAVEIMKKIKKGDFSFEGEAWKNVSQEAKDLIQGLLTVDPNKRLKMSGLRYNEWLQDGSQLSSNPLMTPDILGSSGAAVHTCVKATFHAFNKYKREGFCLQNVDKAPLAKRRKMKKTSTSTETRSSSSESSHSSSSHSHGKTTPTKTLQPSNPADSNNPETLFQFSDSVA
Serine/threonine-protein kinase MRCK beta (Homo sapiens), sequence (Q9Y5S2 whole entry): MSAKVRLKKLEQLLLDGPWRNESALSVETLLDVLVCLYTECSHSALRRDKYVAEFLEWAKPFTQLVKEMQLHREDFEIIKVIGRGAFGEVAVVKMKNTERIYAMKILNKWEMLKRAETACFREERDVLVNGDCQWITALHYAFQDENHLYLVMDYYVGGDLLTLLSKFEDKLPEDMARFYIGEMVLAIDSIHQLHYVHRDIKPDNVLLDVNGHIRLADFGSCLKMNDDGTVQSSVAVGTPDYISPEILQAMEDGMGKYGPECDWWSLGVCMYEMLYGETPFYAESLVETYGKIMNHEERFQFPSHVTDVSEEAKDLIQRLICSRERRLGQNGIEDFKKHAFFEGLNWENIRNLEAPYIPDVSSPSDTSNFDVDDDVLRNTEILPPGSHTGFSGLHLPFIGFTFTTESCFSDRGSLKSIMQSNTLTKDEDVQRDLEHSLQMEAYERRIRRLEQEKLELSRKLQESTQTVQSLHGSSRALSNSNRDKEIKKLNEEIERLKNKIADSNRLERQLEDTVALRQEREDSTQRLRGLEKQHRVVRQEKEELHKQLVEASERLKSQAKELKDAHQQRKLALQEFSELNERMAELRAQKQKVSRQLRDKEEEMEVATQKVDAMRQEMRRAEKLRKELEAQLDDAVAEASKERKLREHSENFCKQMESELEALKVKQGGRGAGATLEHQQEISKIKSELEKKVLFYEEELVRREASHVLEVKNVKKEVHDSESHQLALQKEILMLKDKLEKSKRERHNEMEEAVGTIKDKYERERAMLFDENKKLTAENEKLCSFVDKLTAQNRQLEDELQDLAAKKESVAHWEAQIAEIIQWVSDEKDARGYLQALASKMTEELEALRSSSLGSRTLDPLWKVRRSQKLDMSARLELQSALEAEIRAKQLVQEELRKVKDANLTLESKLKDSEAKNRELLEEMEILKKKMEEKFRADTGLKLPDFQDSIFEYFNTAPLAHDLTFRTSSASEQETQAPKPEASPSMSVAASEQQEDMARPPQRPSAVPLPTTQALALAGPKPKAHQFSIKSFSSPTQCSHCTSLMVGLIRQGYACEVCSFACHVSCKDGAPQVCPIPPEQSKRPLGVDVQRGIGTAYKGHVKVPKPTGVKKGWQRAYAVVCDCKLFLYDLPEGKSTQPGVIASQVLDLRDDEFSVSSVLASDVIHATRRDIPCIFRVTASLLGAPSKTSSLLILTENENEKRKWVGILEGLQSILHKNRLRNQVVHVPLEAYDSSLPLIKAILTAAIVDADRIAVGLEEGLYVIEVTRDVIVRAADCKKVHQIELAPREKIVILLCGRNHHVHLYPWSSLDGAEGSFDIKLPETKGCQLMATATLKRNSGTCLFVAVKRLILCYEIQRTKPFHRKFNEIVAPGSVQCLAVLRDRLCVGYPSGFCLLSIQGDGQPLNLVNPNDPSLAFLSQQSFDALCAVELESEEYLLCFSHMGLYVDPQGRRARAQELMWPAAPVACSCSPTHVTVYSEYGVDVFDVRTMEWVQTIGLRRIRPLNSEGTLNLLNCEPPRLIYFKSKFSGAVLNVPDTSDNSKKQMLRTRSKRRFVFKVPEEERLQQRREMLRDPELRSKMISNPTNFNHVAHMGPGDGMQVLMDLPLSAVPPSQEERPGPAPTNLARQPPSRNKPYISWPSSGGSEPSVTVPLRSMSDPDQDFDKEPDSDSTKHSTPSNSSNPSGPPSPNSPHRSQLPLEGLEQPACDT
Ribosomal protein S6 kinase alpha-4 (Homo sapiens), sequence (O75676 whole entry, looked up): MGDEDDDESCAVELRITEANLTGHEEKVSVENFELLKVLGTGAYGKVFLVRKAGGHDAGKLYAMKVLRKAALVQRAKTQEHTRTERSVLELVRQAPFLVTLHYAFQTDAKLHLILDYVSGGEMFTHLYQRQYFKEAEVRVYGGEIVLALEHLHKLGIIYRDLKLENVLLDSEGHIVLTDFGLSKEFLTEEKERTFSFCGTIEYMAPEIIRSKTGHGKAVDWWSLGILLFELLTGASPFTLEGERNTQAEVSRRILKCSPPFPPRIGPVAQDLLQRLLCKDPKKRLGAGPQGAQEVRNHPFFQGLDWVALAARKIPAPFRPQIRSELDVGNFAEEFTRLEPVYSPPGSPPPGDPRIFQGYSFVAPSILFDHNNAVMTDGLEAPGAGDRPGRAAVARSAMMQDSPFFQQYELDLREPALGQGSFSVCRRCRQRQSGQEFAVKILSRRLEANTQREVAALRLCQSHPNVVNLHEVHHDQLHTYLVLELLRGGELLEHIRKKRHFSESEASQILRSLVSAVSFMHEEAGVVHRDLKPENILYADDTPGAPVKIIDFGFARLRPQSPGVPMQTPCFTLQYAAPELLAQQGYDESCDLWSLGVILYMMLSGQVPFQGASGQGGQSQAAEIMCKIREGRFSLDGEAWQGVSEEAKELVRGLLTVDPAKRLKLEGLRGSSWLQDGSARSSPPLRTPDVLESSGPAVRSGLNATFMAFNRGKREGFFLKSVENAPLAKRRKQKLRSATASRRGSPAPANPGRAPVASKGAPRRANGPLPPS
Protein kinase C beta type (Homo sapiens), sequence (P05771 2-671 limits assumed): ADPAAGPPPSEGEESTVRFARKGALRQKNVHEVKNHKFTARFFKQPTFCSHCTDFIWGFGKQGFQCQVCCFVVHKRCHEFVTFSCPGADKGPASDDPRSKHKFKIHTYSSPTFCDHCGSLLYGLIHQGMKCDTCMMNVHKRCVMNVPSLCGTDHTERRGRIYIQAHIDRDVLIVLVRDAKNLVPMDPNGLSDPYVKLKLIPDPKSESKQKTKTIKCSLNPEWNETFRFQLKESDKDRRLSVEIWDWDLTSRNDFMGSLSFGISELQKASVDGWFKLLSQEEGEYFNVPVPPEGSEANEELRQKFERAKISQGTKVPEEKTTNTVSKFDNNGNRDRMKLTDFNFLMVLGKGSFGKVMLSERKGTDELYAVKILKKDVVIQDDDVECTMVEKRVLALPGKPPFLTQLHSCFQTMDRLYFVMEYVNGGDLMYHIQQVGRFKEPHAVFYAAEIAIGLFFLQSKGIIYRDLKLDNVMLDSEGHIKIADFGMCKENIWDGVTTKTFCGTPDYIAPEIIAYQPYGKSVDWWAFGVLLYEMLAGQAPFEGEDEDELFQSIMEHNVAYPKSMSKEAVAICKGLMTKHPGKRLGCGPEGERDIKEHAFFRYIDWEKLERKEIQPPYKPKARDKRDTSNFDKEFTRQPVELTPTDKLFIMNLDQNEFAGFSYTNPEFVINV

As to `COc1cc2ncn(-c3cc(OCc4ccccc4S(C)(=O)=O)c(C#N)s3)c2cc1OC`, the inhibition – broadly, the drop in the measured response relative to a control, in per cent – in [1] came out at 1.12%; in [2], 5.41%; in experiment [3] it was 1.99%; in experiment [4], 4.7%; in experiment [5], 8.16%; in experiment [6], 11%. Also, the inhibition worked out at 3.93% in [7]; 10% in experiment [8]; 3.14% in experiment [9]; 5.33% in [10]; 5.59% in experiment [11]; 2.29% in experiment [12]. In addition, the inhibition is 3.77% in experiment [13]; 1.33% in [14]; 2.72% in experiment [15]; 2.71% in [16]; 5.16% in [17]; 0.91% in experiment [18]. The inhibition in [19] is -1.63%; in [20], 1.77%.

With `CN(C)c1cc2c(Nc3ccc4c(cnn4Cc4ccccc4)c3)ncnc2cn1`, the inhibition in [1] was -0.16%; in experiment [2] it was 0.83%; in experiment [3], 1.04%; in experiment [4], 1.67%; in experiment [5] it was 3.83%; in experiment [6], 6.2%. Also, the inhibition in [7] stood at 2.42%; in experiment [8], 6.24%; in experiment [9], 2.01%; in experiment [10], 3.88%; in experiment [11], 2.47%; in [12], 1.45%. Further, the inhibition is 1.92% in [13]; -0.01% in experiment [14]; 0.82% in [15]; 0.49% in experiment [16]; 1.62% in [17]; -1.26% in [18]. The inhibition was 1.17% in [19] and 0.1% in experiment [20].

With `Cc1ccc(NC(=O)CC2CC2)cc1-c1ccc(C(=O)NCC2CC2)cc1`, the inhibition in experiment [1] was -0.72%; in experiment [2] it was 2.73%; in experiment [3] it was -0.56%; in [4], 0.45%; in experiment [5], 8.94%; in experiment [6] it was 8.13%. The inhibition in experiment [7] turned out to be 2.17%; in experiment [8] it was 2.4%; in experiment [9], 1.73%; in experiment [10], 2.46%; in [11], 1.84%; in experiment [12] it was 1.31%. Moreover, the inhibition in experiment [13] was 0.41%; in [14], 0.78%; in [15], 1.96%; in experiment [16], -0.34%; in experiment [17] it was 2.08%; in experiment [18] it was 3.52%. The inhibition in experiment [19] was determined as 4.84%; in experiment [20] it was 2.09%.

Take `CN(c1ccc(NC(=O)Nc2ccc(OC(F)(F)F)cc2)cc1)c1ccnc(Nc2cccc(S(N)(=O)=O)c2)n1`: the inhibition in experiment [1] was -5.74%; in [2], -0.82%; in experiment [3], -0.58%; in experiment [4], -2.72%; in [5], 0.92%; in experiment [6] it was -1.11%. Also, the inhibition in experiment [7] is 2%; in experiment [8], 4.78%; in experiment [9], -0.25%; in experiment [10], 1.95%; in experiment [11], 0.37%; in experiment [12], 1.4%. Further, the inhibition worked out at 2.04% in experiment [13]; 0.02% in [14]; 0.85% in experiment [15]; 0.45% in experiment [16]; 0.52% in experiment [17]; 0.81% in experiment [18]. Also, the values for the inhibition in experiment [19] and in experiment [20] were -0.51% and 2.48%, respectively.

As for `COc1ccc2ncnc(Nc3ccc(OCc4ccccc4)cc3)c2c1`, the inhibition in experiment [1] was 0.54%; in experiment [2], 2.68%; in [3], 0.54%; in [4] it was 0.8%; in [5], 1.25%; in [6], 0.63%. Besides, the inhibition was -3.48% in [7]; 1.47% in experiment [8]; 1.08% in experiment [9]; 0.96% in experiment [10]; 1.04% in experiment [11]; 2.11% in experiment [12]. Further, the inhibition in [13] is 1.43%; in experiment [14], -0.06%; in [15] it was 1.22%; in [16], 0.57%; in experiment [17], 2.16%; in experiment [18] it was -0.44%. The inhibition in experiment [19] was -0.65%; in [20], 0.01%.

Take `N#Cc1c(NC(=O)c2ccccc2F)sc2c1CCCC2`: the inhibition in experiment [1] was 1.07%; in [2], -1.26%; in [3], 0.23%; in experiment [4] it was -0.14%; in experiment [5], -2.83%; in [6] it was -2.33%. The inhibition is -1.11% in experiment [7]; -0.35% in experiment [8]; -0.91% in experiment [9]; -0.98% in [10]; -1.52% in experiment [11]; -0.5% in experiment [12]. Further, the inhibition is 0.91% in [13]; -0.76% in experiment [14]; 1.15% in experiment [15]; 0.38% in experiment [16]; 1.07% in experiment [17]; -2.89% in [18]. Besides, the inhibition in experiment [19] was 1.15%; in experiment [20], 0.73%.

Take `Cc1ccc2c(-c3ccnc(Nc4cccc(C(F)(F)F)c4)n3)c(-c3ccccc3)nn2n1`: the inhibition was 1.06% in [1]; 5.98% in experiment [2]; 0.83% in experiment [3]; 1.46% in experiment [4]; -3.38% in experiment [5]; -4.64% in experiment [6]. Further, the inhibition was found to be 2.52% in [7]; 3.99% in experiment [8]; 2.1% in experiment [9]; 2.71% in experiment [10]; 0.65% in experiment [11]; 2.43% in experiment [12]. The inhibition was 4.26% in experiment [13]; 1.57% in experiment [14]; 10.6% in experiment [15]; 0.54% in experiment [16]; 3.6% in experiment [17]; 5.12% in [18]. Moreover, the inhibition was 4.11% in experiment [19] and -1.08% in experiment [20].
